# Measurements from PubChem BioAssay AID1159580 (chemical genetic matrix, 2015).
# About 2,000 (36%) of roughly 5,500 compounds were called active. Inconclusive results (about 18%) are left out. Some of the results follow. Values without a mark were called inactive. Rule as the data show it: active = normalized growth mostly below about 0.91 (no sharp cut-off); inconclusive = no clear call, values can overlap the other calls; inactive = mostly above about 0.92.
# Experiment: chemical genetic growth profiling, strain panel (AID 1159580);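 also: tested at 20 µM; growth read once vehicle control cultures reached saturation at 30 °C; 1 = growth at the plate median or of vehicle wells; lower values mean less growth of the strain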
# Details: growth OD
smiles,measurement,setting,value
N#Cc1c(N)oc(-c2ccco2)c1-c1ccco1,normalized growth,"S. cerevisiae deletion strains, locus YAL013W, strain DEP1, active compounds read low",0.893 (active)
same,normalized growth,"S. cerevisiae deletion strains, locus YBR229C, strain ROT2, active compounds read low",0.975
same,normalized growth,"S. cerevisiae deletion strains, locus YDL101C, strain DUN1, active compounds read low",0.968
same,normalized growth,"S. cerevisiae deletion strains, locus YDL134C, strain PPH21, active compounds read low",0.947
same,normalized growth,"S. cerevisiae deletion strains, locus YDR150W, strain NUM1, active compounds read low",0.937
same,normalized growth,"S. cerevisiae deletion strains, locus YEL061C, strain CIN8, active compounds read low",0.947
same,normalized growth,"S. cerevisiae deletion strains, locus YGR078C, strain PAC10, active compounds read low",0.948
same,normalized growth,"S. cerevisiae deletion strains, locus YGR229C, strain SMI1, active compounds read low",0.994
same,normalized growth,"S. cerevisiae deletion strains, locus YHR030C, strain SLT2, active compounds read low",0.415 (active)
same,normalized growth,"S. cerevisiae deletion strains, locus YHR087W, strain rtc3, active compounds read low",0.97
same,normalized growth,"S. cerevisiae deletion strains, locus YJR043C, strain POL32, active compounds read low",0.943
same,normalized growth,"S. cerevisiae deletion strains, locus YJR075W, strain HOC1, active compounds read low",0.949
same,normalized growth,"S. cerevisiae deletion strains, locus YKL190W, strain CNB1, active compounds read low",0.992
same,normalized growth,"S. cerevisiae deletion strains, locus YLR039C, strain RIC1, active compounds read low",0.981
same,normalized growth,"S. cerevisiae deletion strains, locus YLR058C, strain SHM2 (second series), active compounds read low",0.961
same,normalized growth,"S. cerevisiae deletion strains, locus YLR085C, strain ARP6, active compounds read low",0.626 (active)
same,normalized growth,"S. cerevisiae deletion strains, locus YLR262C, strain YPT6, active compounds read low",0.999
same,normalized growth,"S. cerevisiae deletion strains, locus YML094W, strain GIM5, active compounds read low",0.875
same,normalized growth,"S. cerevisiae deletion strains, locus YMR219W, strain ESC1, active compounds read low",0.969
same,normalized growth,"S. cerevisiae deletion strains, locus YMR263W, strain SAP30, active compounds read low",0.917
same,normalized growth,"S. cerevisiae deletion strains, locus YNL153C, strain GIM3, active compounds read low",0.987
same,normalized growth,"S. cerevisiae deletion strains, locus YNL298W, strain CLA4 (second series), active compounds read low",0.888
same,normalized growth,"S. cerevisiae deletion strains, locus YNL322C, strain KRE1, active compounds read low",0.962
same,normalized growth,"S. cerevisiae deletion strains, locus YNR030W, strain Alg12, active compounds read low",0.903
same,normalized growth,"S. cerevisiae deletion strains, locus YOL006C, strain TOP1, active compounds read low",0.913
same,normalized growth,"S. cerevisiae deletion strains, locus YPL055C, strain LGE1, active compounds read low",0.789 (active)
same,normalized growth,"S. cerevisiae deletion strains, locus YPL241C, strain CIN2, active compounds read low",0.873
same,normalized growth,"S. cerevisiae deletion strains, locus YPR135W, strain CTF4, active compounds read low",0.694
same,normalized growth,"S. cerevisiae strains, strain wild type, active compounds read low",0.984
